Article PMC6689086

How the values were obtained:
[1] = target: ATP-dependent molecular chaperone HSC82 (UniProt P15108); assay: mass-spectrometry hit list; affinity purification or IP with mass spectrometry
Heat shock protein SSA1 = Heat shock protein SSA1 (UniProt P10591); assay: as above
Sequence of Heat shock protein SSA1 (P10591 whole entry): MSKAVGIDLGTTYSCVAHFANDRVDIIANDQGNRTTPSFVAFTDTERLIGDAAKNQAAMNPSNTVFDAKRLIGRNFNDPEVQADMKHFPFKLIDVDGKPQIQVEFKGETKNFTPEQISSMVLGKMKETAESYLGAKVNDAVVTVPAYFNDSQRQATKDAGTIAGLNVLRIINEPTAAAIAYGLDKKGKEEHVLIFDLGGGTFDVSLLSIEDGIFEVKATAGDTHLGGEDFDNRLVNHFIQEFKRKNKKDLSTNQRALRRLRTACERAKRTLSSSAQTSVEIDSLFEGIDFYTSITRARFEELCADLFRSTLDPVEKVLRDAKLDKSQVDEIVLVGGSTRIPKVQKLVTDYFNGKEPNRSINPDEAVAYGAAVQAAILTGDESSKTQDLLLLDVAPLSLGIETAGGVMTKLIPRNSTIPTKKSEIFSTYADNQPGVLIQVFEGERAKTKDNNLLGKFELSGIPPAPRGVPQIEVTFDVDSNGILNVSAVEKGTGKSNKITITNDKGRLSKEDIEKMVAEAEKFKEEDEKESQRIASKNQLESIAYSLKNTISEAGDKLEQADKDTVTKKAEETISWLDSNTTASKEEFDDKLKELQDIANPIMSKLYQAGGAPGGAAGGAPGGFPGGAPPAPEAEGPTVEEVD

Sequence of ATP-dependent molecular chaperone HSC82 (P15108 whole entry): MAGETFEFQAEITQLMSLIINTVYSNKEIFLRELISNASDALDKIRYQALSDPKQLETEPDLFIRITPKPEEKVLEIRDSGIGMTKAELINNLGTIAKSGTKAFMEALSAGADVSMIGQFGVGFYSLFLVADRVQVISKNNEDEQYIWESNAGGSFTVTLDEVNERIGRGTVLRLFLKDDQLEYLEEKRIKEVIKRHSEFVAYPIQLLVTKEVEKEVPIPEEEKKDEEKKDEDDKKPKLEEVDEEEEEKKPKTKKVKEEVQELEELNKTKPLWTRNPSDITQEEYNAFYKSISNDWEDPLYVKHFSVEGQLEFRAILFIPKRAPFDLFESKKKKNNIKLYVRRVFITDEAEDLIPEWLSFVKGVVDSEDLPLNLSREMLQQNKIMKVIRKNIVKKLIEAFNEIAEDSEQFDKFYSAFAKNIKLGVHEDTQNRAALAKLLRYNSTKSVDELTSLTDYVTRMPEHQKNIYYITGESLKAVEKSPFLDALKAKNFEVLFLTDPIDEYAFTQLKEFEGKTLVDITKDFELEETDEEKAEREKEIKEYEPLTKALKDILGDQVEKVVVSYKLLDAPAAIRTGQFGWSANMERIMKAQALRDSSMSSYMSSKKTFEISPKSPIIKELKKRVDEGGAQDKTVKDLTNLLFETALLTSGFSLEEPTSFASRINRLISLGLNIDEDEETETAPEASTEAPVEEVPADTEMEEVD
Sequence of Heat shock protein SSA1, P10591 (P10591 whole entry): as the sequence (P10591 whole entry) above

Substance	listed as a hit [1]	listed as a hit (Heat shock protein SSA1)
Heat shock protein SSA1, P10591	yes	
ATP-dependent molecular chaperone HSP82, P02829		yes
